The values below come from PubChem BioAssay (NCATS).

Molecules are shown by their SMILES. Records with an inconclusive call do not appear. Where a call stands in place of a potency, no number is given. Active and inactive are the calls of the source. Calls come from the whole dose curve; as a rule, active = well fitted inhibition curve with a large enough effect; inconclusive = small, poorly fitted or top-dose-only effect; inactive = flat fitted curve, though single readings scatter.

Chain of Calcium and integrin-binding protein 1 (Homo sapiens) (Q99828 whole entry, looked up): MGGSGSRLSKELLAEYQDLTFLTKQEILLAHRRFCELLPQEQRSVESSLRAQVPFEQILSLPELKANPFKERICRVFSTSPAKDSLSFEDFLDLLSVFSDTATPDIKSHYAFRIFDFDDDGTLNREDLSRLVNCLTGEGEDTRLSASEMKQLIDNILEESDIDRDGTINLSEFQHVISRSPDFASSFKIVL

The target of the test is Calcium and integrin-binding protein 1 (Homo sapiens) (UniProt Q99828). Description: Primary qHTS for Identification of Calcium Integrin Binding Protein 1 (CIB1) Competitor (AID 1508620). Note: top concentration of the series differs between compounds. The settings on record: CIB1-GST / FITC-alphaIIb peptide fluorescence polarization; series mostly up to 114 µM. The gist of the method:
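Fluorescence polarization competition: GST-tagged CIB1 (1 uM final) preincubated with compound 15 min at room temperature, then FITC-labelled alphaIIb peptide (100 nM final) added. After 15 min at room temperature, polarization read at Ex 480/Em 540.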
`COc1ccc(NS(=O)(=O)c2ccccc2)cc1NS(=O)(=O)c1ccccc1`: the Potency entry is “inactive”.
On to `O=C(Cn1cc(CNC(=O)C2CCCCC2)nn1)Nc1cc(C(F)(F)F)ccc1Cl`, for which the Potency result was “inactive”.
For `NCCCCNc1ncnc2ccc(-c3ccc4c(c3)OCO4)cc12`, the Potency entry is “inactive”.
Take `COc1ccc(C2Nc3ccccc3C(=O)N2Cc2cccc(Cl)c2)cc1COc1ccc(NC(C)=O)cc1` (stereo not given): the Potency entry is “inactive”.
Then `CN(Cc1cncn1C)c1ncnc2ccc(-c3ccc4c(c3)OCO4)cc12`, with “inactive”.
For the compound `FC(F)(F)c1cnc(N2CCN(C(=S)Nc3cc(Cl)ccn3)CC2)c(Cl)c1`, the Potency result was “inactive”.
Consider `COc1ccccc1CNC(=O)Nc1nnc(-c2ccncc2)s1`, for which the Potency result was “inactive”.
Take `COc1cc(O)c(C(CC(=O)N2CCC(c3ccccc3)CC2)c2ccc3c(c2)OCO3)c(OC)c1` (stereo not given): the Potency entry is “inactive”.
Then `O=C(O)c1ccc(-c2noc(-c3ccccc3F)n2)cc1`, with “inactive”; and `COc1ccc(S(=O)(=O)N2CCN(S(=O)(=O)c3c(F)cccc3F)CC2)cc1`, with “inactive”; and `CCOC(=O)C1CCN(C(=O)C(C)(C)NC(=O)Nc2ccc3c(c2)CCC3)CC1`, with “inactive”.
With `O=C(OCC#CCSc1nnc(-c2ccc3ccccc3c2)o1)c1cccs1`, the Potency result was “inactive”.
As for `Fc1cccc(CNc2ncnc3ccc(-c4cccc(Cl)c4)cc23)c1`, the Potency result is “inactive”.
On to `COc1cc(-c2nc(Nc3ccc(F)c(F)c3)c3ccccc3n2)c(F)cn1`, for which the Potency entry was “inactive”.
On to `Cc1cccc(-n2cnc3cc(C(=O)N4CCC(Cc5ccccc5)CC4)ccc32)c1`, for which the Potency result is “inactive”.
With `O=[S+]([O-])(NC[C@H]1CCC[C@H](CN[S+](=O)([O-])c2c(F)cccc2F)C1)c1ccc2c(c1)OCCO2`, the Potency entry was “inactive”.
As for `Cc1ccnc(NC(=S)N2CCN(c3ccccc3C(F)(F)F)CC2)c1`, the Potency entry was “inactive”.
Under `Cc1ccc(-c2ccc(=O)n(CCN)n2)cc1` stands “inactive”; under `CC(C)(C)OC(=O)NCC(=O)NNC(=O)C(C(=O)OCc1ccccc1)c1ccccc1` (stereo not given), “inactive”; under `CCOC(=O)c1ccc(-c2ccc3ncnc(N(C)Cc4sccc4C)c3c2)o1`, “inactive”.
`O=C1c2ccccc2NC(c2ccc(-c3ccc(-c4ccccc4)cc3)o2)N1O` (stereo not given): the Potency result was “inactive”.
For `O=[S+]([O-])(c1ccc2c(c1)OCCO2)N1CCN([S+](=O)([O-])c2ccccc2Br)CC1`, the Potency result is “inactive”.
With `O=C(Cc1ccc(Cl)c(Cl)c1)Nc1ccc(S(=O)(=O)O)cc1`, the Potency entry was “inactive”.
Consider `Cc1nnc(-c2cnn(C)c2N)o1`, for which the Potency entry was “inactive”.
In the case of `Cc1cnc(-c2ccccc2C(C)C)nc1NCc1ccc(C#N)cc1`, the Potency result is “inactive”.
As for `Cc1cc(C)n2ncc(C(=O)Nc3ccc(C)c(C)c3)c2n1`, the Potency entry was “inactive”.
Consider `NC(=O)C1CCN(c2nc(-c3ccccc3-c3ccccc3)cs2)CC1`, for which the Potency result is “inactive”.
With `Cc1cc(N[S+](=O)([O-])c2cc3c(cc2Cl)CCC(=O)N3)ccc1Br`, the Potency result is “inactive”.
With `COc1ccc(NC(=O)C(OC(=O)CNC(=O)c2ccccc2)c2ccccc2)cc1Cl` (stereo not given), the Potency result was “inactive”.
As to `Cc1ccc(-c2ccc(=O)n(CC(=O)NCCCc3ccccn3)n2)cc1`, the Potency result is “inactive”.
For `COc1cccc(CCC(=O)NCCc2nc3ccccc3n2CCOc2ccc(C)cc2)c1`, the Potency result was “inactive”.
For the compound `COc1cccc(S(=O)(=O)N2CCN(S(=O)(=O)c3ccc4c(c3)OCCO4)CC2)c1`, the Potency entry was “inactive”.
Turning to `COc1ccc(OC)c(NC(=O)c2ccccc2OC(C)=O)c1`, the Potency result was “inactive”.
Turning to `CC(=O)c1ccc(N2CCN(C(=O)c3ccc4c(c3)CC(=O)N4)CC2)cc1`, the Potency entry was “inactive”.
In the case of `Cc1nnc(-c2ccccc2[N+](=O)[O-])n1CCCn1ccnc1`, the Potency result was “inactive”.
On to `Cn1cncc1CNc1ncnc2ccc(-c3ccc4c(c3)OCO4)cc12`, for which the Potency entry is “inactive”.
Under `O=C(Cn1cc(CN(Cc2ccccc2)Cc2ccccc2)nn1)Nc1cc(C(F)(F)F)ccc1Cl` stands “inactive”; under `Cc1noc(C)c1-c1ccc2ncnc(NCC3CCN(C)CC3)c2c1`, “inactive”; under `Cc1cc(C)nc(NC(=S)N2CCN(c3cnccn3)CC2)c1`, “inactive”.
Under `N#Cc1c(-c2ccc(O)cc2)no[n+]1[O-]` stands “inactive”.
